The results in this text go back to ChEMBL document CHEMBL1961873, “Compounds: GSK PKIS; Assays: Nanosyn kinase panel” (2012).

The structures appear in SMILES notation.

Assay [1] deals with Casein kinase I isoform gamma-2 (Homo sapiens) (UniProt P78368). The conditions noted are these: at 1 µM.
Assay [2] addresses Casein kinase I isoform gamma-3 (Homo sapiens) (UniProt Q9Y6M4). The conditions noted are these: at 0.1 µM.
For assay [3] the target is unchanged. The conditions noted are these: at 1 µM.
The target in assay [4] is Cyclin-dependent kinase 1 (Homo sapiens) (UniProt P06493). The conditions noted are these: at 0.1 µM.
Assay [5] has the same target. The conditions noted are these: at 1 µM.
The target of assay [6] is Cyclin-dependent kinase 2 (Homo sapiens) (UniProt P24941). As to conditions: at 0.1 µM.
For assay [7] the target is unchanged. The conditions noted are these: at 1 µM.
The target is the same in assay [8]. As to conditions: at 0.1 µM. This is another data set of the same source.
For assay [9] the target is unchanged. As to conditions: at 1 µM. The source holds these as a separate data set.
The target of assay [10] is CDK3/Cyclin E (Homo sapiens) (UniProt P24864+Q00526). The conditions noted are these: at 0.1 µM.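 Further: reported percentages are mean inhibition values.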
Chain of CDK3/Cyclin E (Homo sapiens) (P24864 whole entry, looked up): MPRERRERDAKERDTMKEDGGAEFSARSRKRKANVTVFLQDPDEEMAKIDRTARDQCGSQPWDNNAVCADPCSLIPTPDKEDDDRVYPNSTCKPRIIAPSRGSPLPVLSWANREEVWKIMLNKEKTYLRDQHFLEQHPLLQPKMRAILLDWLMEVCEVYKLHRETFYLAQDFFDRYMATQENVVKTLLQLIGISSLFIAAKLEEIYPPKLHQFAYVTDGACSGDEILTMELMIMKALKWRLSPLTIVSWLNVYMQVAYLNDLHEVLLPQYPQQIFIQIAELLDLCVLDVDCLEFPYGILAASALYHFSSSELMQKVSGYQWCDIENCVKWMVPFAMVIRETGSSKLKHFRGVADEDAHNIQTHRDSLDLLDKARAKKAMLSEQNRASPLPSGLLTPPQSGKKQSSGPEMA
Chain of CDK3/Cyclin E (Homo sapiens) (Q00526 whole entry, looked up): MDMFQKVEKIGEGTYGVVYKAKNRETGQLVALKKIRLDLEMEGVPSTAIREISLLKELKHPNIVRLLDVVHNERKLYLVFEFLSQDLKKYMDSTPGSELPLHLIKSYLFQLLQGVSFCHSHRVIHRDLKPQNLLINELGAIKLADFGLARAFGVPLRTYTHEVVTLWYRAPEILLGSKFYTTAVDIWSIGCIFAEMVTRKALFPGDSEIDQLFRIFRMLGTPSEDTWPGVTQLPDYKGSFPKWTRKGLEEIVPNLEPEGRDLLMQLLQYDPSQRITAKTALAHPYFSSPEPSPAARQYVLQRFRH

Chain of Casein kinase I isoform gamma-2 (Homo sapiens) (P78368 whole entry, looked up, canonical isoform): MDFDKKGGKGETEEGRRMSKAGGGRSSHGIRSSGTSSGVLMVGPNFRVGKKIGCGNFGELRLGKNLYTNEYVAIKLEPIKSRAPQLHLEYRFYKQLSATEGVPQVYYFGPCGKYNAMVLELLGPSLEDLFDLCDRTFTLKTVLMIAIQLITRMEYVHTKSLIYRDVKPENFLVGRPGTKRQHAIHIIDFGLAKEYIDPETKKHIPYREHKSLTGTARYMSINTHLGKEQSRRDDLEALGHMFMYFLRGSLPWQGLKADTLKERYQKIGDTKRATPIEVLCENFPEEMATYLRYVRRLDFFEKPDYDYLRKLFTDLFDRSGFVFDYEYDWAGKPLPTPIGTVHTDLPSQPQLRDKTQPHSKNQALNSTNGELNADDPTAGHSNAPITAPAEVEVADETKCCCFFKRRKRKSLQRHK
Chain of Casein kinase I isoform gamma-3 (Homo sapiens) (Q9Y6M4 whole entry, looked up, canonical isoform): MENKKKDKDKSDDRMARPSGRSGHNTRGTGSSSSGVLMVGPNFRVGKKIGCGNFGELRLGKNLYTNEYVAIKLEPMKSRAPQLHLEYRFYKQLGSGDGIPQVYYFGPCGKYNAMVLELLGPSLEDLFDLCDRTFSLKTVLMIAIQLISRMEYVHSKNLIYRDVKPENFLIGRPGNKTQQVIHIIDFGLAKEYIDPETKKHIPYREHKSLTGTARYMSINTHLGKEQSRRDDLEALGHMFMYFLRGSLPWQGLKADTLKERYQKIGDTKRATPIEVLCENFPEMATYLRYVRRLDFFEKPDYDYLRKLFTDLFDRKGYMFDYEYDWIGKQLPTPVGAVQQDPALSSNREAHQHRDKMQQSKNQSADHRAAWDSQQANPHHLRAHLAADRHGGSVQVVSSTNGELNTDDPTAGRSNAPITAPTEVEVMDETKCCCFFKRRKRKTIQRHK
Chain of Cyclin-dependent kinase 1 (Homo sapiens) (P06493 whole entry, looked up): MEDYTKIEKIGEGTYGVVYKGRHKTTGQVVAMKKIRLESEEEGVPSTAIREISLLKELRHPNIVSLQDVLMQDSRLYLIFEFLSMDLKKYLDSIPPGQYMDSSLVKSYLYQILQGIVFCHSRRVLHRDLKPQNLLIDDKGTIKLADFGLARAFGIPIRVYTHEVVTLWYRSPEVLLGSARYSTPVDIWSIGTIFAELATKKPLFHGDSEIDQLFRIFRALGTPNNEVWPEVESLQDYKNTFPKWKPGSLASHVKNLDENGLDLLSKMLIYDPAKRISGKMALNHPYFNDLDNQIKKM

The inhibition is the drop in the measured response relative to a control, in per cent. Take `COc1ccc(-c2ccc3c(NC(=O)C4CC4)n[nH]c3n2)cc1`: the inhibition worked out at 1.22% in assay [1]; 1.89% in assay [2]; 2.61% in [3]; 0.44% in assay [4]; 4.03% in assay [5]; 1.61% in assay [6]. In addition, the inhibition in [7] was found to be 10.7%; in assay [8] it was 1.4%; in [9], 4.59%; in assay [10], 2.19%.
Turning to `Cc1ccc(NC(=O)c2ccoc2)cc1-c1ccc(C(=O)NCC2CC2)cc1`, the inhibition in assay [1] was 3.57%; in assay [2], 2.63%; in [3], 2.71%; in assay [4], 1.06%; in assay [5], 1.75%; in assay [6] it was -0.08%. Moreover, the inhibition was 1.04% in [7], 0.91% in [8], 3.1% in assay [9] and -0.03% in assay [10].
Take `O=C(Nc1n[nH]c2nc(-c3ccc(O)cc3)c(Br)cc12)C1CC1`: the inhibition in assay [1] turned out to be 7.38%; in assay [2], 1.39%; in [3], 4.72%; in assay [4] it was 24.2%; in assay [5], 64.2%; in assay [6], 63.1%. For the same compound, the inhibition turned out to be 108% in assay [7], 36.5% in assay [8], 73% in [9] and 27.5% in assay [10].
Turning to `N#Cc1ccc(Oc2nccc(-c3c(-c4ccc(F)cc4)ncn3C3CCNCC3)n2)cc1`, the inhibition in assay [1] turned out to be 5.15%; in assay [2], 1.83%; in assay [3], 5.34%; in [4], 0.28%; in assay [5], 1.02%; in assay [6], 0.77%. The inhibition in [7] was 1.99%; in assay [8] it was 1.81%; in [9], 2.89%; in assay [10] it was -1.88%.
As for `C#Cc1cccc(Nc2ncnc3ccc(OCCCCNCCS(C)(=O)=O)cc23)c1`, the inhibition was 1.61% in assay [1]; -0.3% in [2]; 0.33% in assay [3]; -2.94% in assay [4]; -2.94% in [5]; -1.15% in assay [6]. For the same compound, the inhibition in [7] is -0.68%; in assay [8], 0.97%; in assay [9] it was 1.11%; in [10], 3.19%.
Regarding `NS(=O)(=O)c1ccc(Nc2cc(-c3ccc(O)c(F)c3)n[nH]2)cc1`, the inhibition in [1] is 2.15%; in assay [2] it was -3.13%; in assay [3], 4.18%; in [4], 10.9%; in assay [5], 51.7%; in assay [6] it was 53.3%. Besides, the inhibition in assay [7] stood at 78.9%; in assay [8], 59.9%; in [9], 86.9%; in assay [10] it was 9.52%.
With `COc1cc2ncn(-c3cc(OCCc4ccccc4)c(C(N)=O)s3)c2cc1OC`, the inhibition was determined as 7.82% in assay [1]; 2.44% in assay [2]; 6.34% in assay [3]; 0.36% in assay [4]; 1.62% in assay [5]; 0.55% in assay [6]. For the same compound, the inhibition in assay [7] was 3.19%; in assay [8], 2.3%; in [9], 5.22%; in assay [10], 1.71%.
As to `NS(=O)(=O)c1ccc(N/N=C2\C(=O)Nc3ccc(-c4cnco4)cc32)cc1`, the inhibition in assay [1] is 0.36%; in assay [2], -3.27%; in assay [3], 0.29%; in assay [4], 32.6%; in [5], 66.8%; in [6] it was 85.8%. The inhibition in assay [7] turned out to be 94.4%; in assay [8], 67.2%; in assay [9], 74.7%; in assay [10], 50%.
`FC(F)(F)c1cccc(Nc2nccc(-c3cnn4nc(-c5ccccc5)ccc34)n2)c1`: the inhibition in [1] was 2.62%; in assay [2], 1.84%; in assay [3], 2.44%; in assay [4], 0.56%; in [5], 4.07%; in [6], 1.41%. Moreover, the inhibition in assay [7] is 13.5%; in [8], 3.41%; in [9] it was 26.4%; in assay [10] it was -1.25%.
With `O=C(Nc1n[nH]c2cc(-c3ccccc3)ccc12)C1CC1`, the inhibition in [1] amounted to 4.84%; in [2], 4.39%; in assay [3] it was 4.52%; in [4] it was 0.9%; in [5] it was 5.76%; in assay [6] it was 3.52%. Also, the inhibition in assay [7] was 11.2%; in assay [8], 4.57%; in assay [9], 8.54%; in assay [10] it was 2.98%.
As for `COc1cc(C)c(N(C)C(=O)CN(C)C)cc1Nc1nc(Nc2cccc(F)c2C(N)=O)c2cc[nH]c2n1`, the inhibition is 10.4% in assay [1]; -0.15% in assay [2]; 26.6% in [3]; -4.66% in assay [4]; -4.18% in [5]; -3.41% in assay [6]. Moreover, the inhibition was 1.23% in [7], -2.41% in assay [8], -2.88% in assay [9] and -0.03% in assay [10].
As to `COc1ccc2cc(-c3c(-c4ccncc4)nc(-c4ccc([S+](C)[O-])cc4C)n3C)ccc2c1` (stereo not given), the inhibition in assay [1] is -0.3%; in assay [2], -1.01%; in [3] it was -1.93%; in assay [4], 0.98%; in assay [5], 3.25%; in [6], 0.63%. Moreover, the inhibition in [7] is -1.45%; in assay [8], 1.09%; in assay [9], 1.29%; in assay [10], -1.08%.
Take `COc1cc(Nc2ncc3c(C)nc(-c4cccc(Oc5ccccc5)c4)n3n2)cc(OC)c1OC`: the inhibition in [1] was 3.44%; in assay [2] it was 1.22%; in [3] it was 5.12%; in [4], -0.4%; in assay [5], 0.45%; in assay [6], 2.04%. The inhibition was 2.37% in assay [7], 0.75% in assay [8], 3.13% in assay [9] and 0.34% in assay [10].
On to `Fc1ccc(-c2ncn(C3CCNCC3)c2-c2ccnc(Oc3ccc(Oc4ccccc4)cc3)n2)cc1`, for which the inhibition in [1] is 14.6%; in assay [2] it was 7.8%; in assay [3], 26.3%; in [4], 1.88%; in assay [5], 2.92%; in assay [6], 3.49%. The inhibition in assay [7] was 4.28%; in assay [8] it was 2.95%; in assay [9], 4.3%; in [10], -3.73%.
For the compound `COc1cc(N2CCN(C(C)C)CC2)ccc1Nc1nc(Nc2ccc(F)cc2C(=O)NC[C@@H](O)CO)c2cc[nH]c2n1`, the inhibition in assay [1] was 15.6%; in assay [2], 2.74%; in [3] it was 31.8%; in assay [4], -2.84%; in assay [5], -2.45%; in [6] it was -1.75%. Also, the inhibition in assay [7] came to 4.45%; in assay [8] it was 0.16%; in assay [9], 0.53%; in assay [10], 3.35%.
For `C/C(Nc1ccc(S(N)(=O)=O)cc1)=C1/C(=O)Nc2ccccc21`, the inhibition in assay [1] is 18.7%; in assay [2], -1.23%; in assay [3] it was 19.1%; in assay [4] it was 0.68%; in assay [5], 14.5%; in [6], 7.75%. In addition, the inhibition in assay [7] is 56%; in [8], 8.8%; in [9], 48.1%; in assay [10], 9.17%.
Take `CN(C)CCCNc1nccc(-c2c(-c3ccc(F)cc3)nn3cc(C(F)(F)F)ccc23)n1`: the inhibition in [1] is -1.02%; in assay [2], -3.53%; in assay [3] it was -1.67%; in assay [4], -1.9%; in assay [5], 1.74%; in assay [6] it was -2.76%. The inhibition in [7] was 3.18%; in assay [8], -2.39%; in assay [9], 1.3%; in [10], 0.59%.
